Source: PubChem (several laboratories)
In the library only some 3.9% were active in any assay of this set; here they are far more common.
AHR activator: human AHR activation; P35869; AHR-responsive luciferase reporter cells, luminescence; activation, % at 5 µM; actives 2.5% (n = 320,000); AID 2796; in the data active = activation above about 47%;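 note: 0% = vehicle wells and 100% = reference agonist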
HGIII-sPLA2 inh: Inhibits HGIII-sPLA2 liposome hydrolysis, primary screen; Q9NZ20; QFRET BODIPY PC-A2 liposome hydrolysis, fluorescence; inhibition, % at 12.2 µM; actives 0.56% (n = 370,000);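 active = inhibition above mean plus 3 SD of compounds lying within the high and low control bounds, cut at about 19% in these data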;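 note: 0% = median of test compound wells and 100% = no enzyme DMSO wells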
PLC-beta3 inh: PLC-beta3 (human) inhibition, primary screen | Q01970 | Purified PLC-beta3, fluorogenic substrate, fluorescence | inhibition, % at 12.2 µM | actives 0.18% (n = 370,000) | AID 720704; in the data active = inhibition above about 11%;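 note: 0% = median of compound wells on plate and 100% = full blocker control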
PLCg1 inh: blocks human PLC-gamma1 enzyme activity. purified PLC-gamma1, fluorogenic substrate, fluorescence. inhibition, % at 12.2 µM. actives 0.84% (n = 370,000). AID 720700; in the data active = inhibition above about 9.5%
Target sequence (P19174 whole entry, looked up): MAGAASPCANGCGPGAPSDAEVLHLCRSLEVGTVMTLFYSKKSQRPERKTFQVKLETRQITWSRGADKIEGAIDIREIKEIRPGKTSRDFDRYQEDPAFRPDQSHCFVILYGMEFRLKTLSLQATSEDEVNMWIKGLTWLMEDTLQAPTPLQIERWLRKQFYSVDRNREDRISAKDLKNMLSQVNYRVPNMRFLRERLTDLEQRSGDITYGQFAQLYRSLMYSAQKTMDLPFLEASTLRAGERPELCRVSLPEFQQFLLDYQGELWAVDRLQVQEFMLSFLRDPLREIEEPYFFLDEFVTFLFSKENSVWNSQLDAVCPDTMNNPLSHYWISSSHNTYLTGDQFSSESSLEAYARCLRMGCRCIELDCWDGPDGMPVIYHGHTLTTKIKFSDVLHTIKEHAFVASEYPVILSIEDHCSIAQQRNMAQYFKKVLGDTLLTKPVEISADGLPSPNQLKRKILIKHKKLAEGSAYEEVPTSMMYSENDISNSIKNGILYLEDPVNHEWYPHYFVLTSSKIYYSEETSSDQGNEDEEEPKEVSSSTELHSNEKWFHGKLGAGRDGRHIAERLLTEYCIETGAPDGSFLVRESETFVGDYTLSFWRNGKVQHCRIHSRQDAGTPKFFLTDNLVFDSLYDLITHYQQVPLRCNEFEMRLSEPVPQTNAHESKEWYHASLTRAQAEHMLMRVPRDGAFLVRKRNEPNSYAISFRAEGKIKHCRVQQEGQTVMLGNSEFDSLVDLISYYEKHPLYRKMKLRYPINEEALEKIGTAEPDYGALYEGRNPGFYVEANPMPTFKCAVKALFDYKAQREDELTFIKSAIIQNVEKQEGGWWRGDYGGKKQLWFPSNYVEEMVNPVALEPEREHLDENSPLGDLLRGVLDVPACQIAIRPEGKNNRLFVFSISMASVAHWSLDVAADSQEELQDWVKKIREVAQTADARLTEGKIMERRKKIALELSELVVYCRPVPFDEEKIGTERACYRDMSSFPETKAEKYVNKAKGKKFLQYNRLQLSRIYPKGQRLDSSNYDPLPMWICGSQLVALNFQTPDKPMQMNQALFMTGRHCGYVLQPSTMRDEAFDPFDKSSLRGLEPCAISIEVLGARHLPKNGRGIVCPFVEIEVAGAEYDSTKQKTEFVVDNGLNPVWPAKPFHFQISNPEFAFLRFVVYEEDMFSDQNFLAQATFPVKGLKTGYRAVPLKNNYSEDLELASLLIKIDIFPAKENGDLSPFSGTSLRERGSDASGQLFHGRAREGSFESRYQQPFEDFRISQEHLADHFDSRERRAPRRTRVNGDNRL
CR mimetic SO: lowers age-related superoxide in aged yeast cells; S. cerevisiae aged cells, superoxide DHE fluorescence; active compounds read low; superoxide response (% of plate mean), % at 10 µM; actives 0.18% (n = 330,000);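 active = superoxide response under a set limit, about three screen SD below normal, cut at about 65% in these data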;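 note: yeast aged for seven days with compound at 30 °C before DHE staining; 100% = average MFI of all compound-treated wells on the plate with controls excluded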
HIF activator: HIF pathway transcriptional activation; U2OS HRE-luciferase reporter, luminescence; normalized: DMSO 0%, desferrioxamine 100%; activation, % at 7.5 µM (by protocol); actives 0.32% (n = 300,000);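 active = mean activation of at least 10% of the iron chelator positive control signal, with at least half of replicates also reaching 10%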
Active calls of the source: *.

Screening CC(C)c1onc(C(=O)Nc2sc3c(c2C#N)CCC3)c1[N+](=O)[O-] returned AHR activator 6.7, HGIII-sPLA2 inh 10.6, PLC-beta3 inh -6.6, PLCg1 inh -6.2, CR mimetic SO 91.3 and HIF activator 191.3*.
For COc1ccccc1OCc1nc(C#N)c(N2CCCC2)o1 the results were AHR activator 64.5*, HGIII-sPLA2 inh 3.0, PLC-beta3 inh 0.9, PLCg1 inh 3.2, CR mimetic SO 96.1 and HIF activator 0.5.
`COc1ccc(NC(=O)CSc2nnc(Cn3nnc4ccccc43)n2C)cc1` gave AHR activator 2.9, HGIII-sPLA2 inh -2.8, PLC-beta3 inh 2.2, PLCg1 inh 1.1 and CR mimetic SO 97.2.
Screening CN(C)c1nc(N)nc(/C(C#N)=C/C2CC3C=CC2C3)n1 (configuration not stated) returned AHR activator 47.2*, HGIII-sPLA2 inh -0.5, PLC-beta3 inh -60.0, PLCg1 inh -44.5, CR mimetic SO 100.3 and HIF activator -2.1.
Screening CCC(=O)N1CCN(C(C)=O)C1c1ccccc1 (configuration not stated) returned AHR activator -2.2, HGIII-sPLA2 inh 4.7, PLC-beta3 inh 1.5, PLCg1 inh 0.0, CR mimetic SO 102.1 and HIF activator -0.1.
`Cc1ccc(C)c(C(=O)Nc2nc3ccccc3[nH]2)c1` gave AHR activator 48.1*, HGIII-sPLA2 inh -4.1, PLC-beta3 inh -2.5, PLCg1 inh 2.0, CR mimetic SO 89.8 and HIF activator 2.3.
`COC[C@@H]1CCCN1c1ccc2c(c1)OCCCN(C1CC1)S2(=O)=O` gave HGIII-sPLA2 inh -4.5, PLC-beta3 inh -3.4 and PLCg1 inh -3.3.
O=C(NCCCN1CCc2ccccc2C1)Nc1ccc(Br)cc1 was read as AHR activator 60.9*, HGIII-sPLA2 inh -15.7, PLC-beta3 inh 2.4, PLCg1 inh 1.1, CR mimetic SO 95.0 and HIF activator 0.9.
O=C(COc1ccc(S(=O)(=O)N2CCOCC2)cc1)NC1CCCCC1 was read as AHR activator 1.2, HGIII-sPLA2 inh 15.3, PLC-beta3 inh -4.4, PLCg1 inh 2.7 and CR mimetic SO 75.0.
For Cc1occc1C(=O)Nc1nnc(-c2cccs2)s1 the results were AHR activator 76.3*, HGIII-sPLA2 inh 3.0, PLC-beta3 inh -5.2, PLCg1 inh -8.4, CR mimetic SO 96.8 and HIF activator 1.9.
For O=C(NCCc1ccccc1F)C1CCCN(c2nc3ccccc3s2)C1 (configuration not stated) the results were AHR activator 4.4, HGIII-sPLA2 inh -5.9, PLC-beta3 inh -7.5, PLCg1 inh -0.1, CR mimetic SO 110.2 and HIF activator -0.1.
`COC(=O)c1ccc2c(C(C)c3ccccc3O)c[nH]c2c1` (configuration not stated) gave HGIII-sPLA2 inh -62.2, PLC-beta3 inh -114.4 and PLCg1 inh -85.8.
COc1ccc(/C=N/NC(=O)c2cccs2)c2ccccc12 was read as AHR activator 52.7*, HGIII-sPLA2 inh 2.6, PLC-beta3 inh -100.5, PLCg1 inh -72.6, CR mimetic SO 101.6 and HIF activator 2.3.
O=C(NCCN1CCc2ccccc2C1)Nc1ccc([N+](=O)[O-])cc1 was read as AHR activator 7.5, HGIII-sPLA2 inh 21.3*, PLC-beta3 inh -4.4, PLCg1 inh 2.6, CR mimetic SO 98.7 and HIF activator 0.5.
For CCC(C(=O)NC1CCCC1)n1c(-c2cc3ccccc3[nH]2)nc2ccccc21 (configuration not stated) the results were HGIII-sPLA2 inh -8.1, PLC-beta3 inh -63.4 and PLCg1 inh -39.5.
COc1ccc(CN(C)CC(=O)Nc2ccc(SC(F)F)cc2)cc1OC was read as AHR activator 3.4, HGIII-sPLA2 inh -14.3, PLC-beta3 inh 1.3, PLCg1 inh -0.6, CR mimetic SO 86.3 and HIF activator 57.4*.
For OCC[C@H]1C[C@H](O)[C@@H](O)[C@@]2(OCCCc3ccccc32)O1 the results were AHR activator 2.2, HGIII-sPLA2 inh 3.0, PLC-beta3 inh 0.2, PLCg1 inh 3.0 and CR mimetic SO 105.9.
Screening Cc1ccc(NC(=O)C(=O)NCCN2CCN(S(C)(=O)=O)CC2)cc1 returned AHR activator -1.9, HGIII-sPLA2 inh 3.9, PLC-beta3 inh 1.4, PLCg1 inh -1.4, CR mimetic SO 109.4 and HIF activator -0.2.
CC(=O)c1cc2c(cc1NC(=O)CN(C)S(=O)(=O)c1cccs1)OCO2 was read as AHR activator 10.8, HGIII-sPLA2 inh 3.8, PLC-beta3 inh -56.3, PLCg1 inh -36.8 and CR mimetic SO 81.4.
For CCCCCCCCN1C(=O)N2Cc3ccc(C)cc3C2CS1(=O)=O (configuration not stated) the results were HGIII-sPLA2 inh 2.4, PLC-beta3 inh 3.6 and PLCg1 inh 1.9.
Screening COc1ccc(-c2nnc(SCC(=O)NN=C(C)c3cccc4ccccc34)n2-c2ccccc2)cc1 returned HGIII-sPLA2 inh -9.3, PLC-beta3 inh 3.6 and PLCg1 inh 2.3.
For Cc1ccc(C)c(N=Nc2nc3ccccc3n2C)c1 the results were AHR activator 62.0*, HGIII-sPLA2 inh 5.9, PLC-beta3 inh 1.8, PLCg1 inh 0.5, CR mimetic SO 93.3 and HIF activator 4.3.
Screening CCOc1ccccc1-c1nc(C(N)=O)c2[nH]c(=O)n(-c3cccc(C)c3)c2n1 returned AHR activator 63.9*, HGIII-sPLA2 inh -3.4, PLC-beta3 inh -8.5, PLCg1 inh -8.7, CR mimetic SO 107.6 and HIF activator -0.1.
`C=CCN1[C@H](C)COc2cc(F)ccc2S1(=O)=O` gave HGIII-sPLA2 inh 3.8, PLC-beta3 inh 1.7 and PLCg1 inh 0.2.
For O=[N+]([O-])c1ccc(C2Oc3ccccc3C3CC(c4ccccc4)=NN32)s1 (configuration not stated) the results were AHR activator 58.6* and CR mimetic SO 106.2.
O=C(OCc1c(Cl)cccc1Cl)c1cccnc1Cl was read as AHR activator -0.2, HGIII-sPLA2 inh -0.8, PLC-beta3 inh 0.7, PLCg1 inh -2.3, CR mimetic SO 99.2 and HIF activator -0.7.
`COc1ccc(CC(=O)N/N=C(/C)CC(=O)N(C)c2ccccc2)cc1` gave AHR activator 1.8, HGIII-sPLA2 inh 0.1, PLC-beta3 inh -6.6, PLCg1 inh -2.1, CR mimetic SO 116.3 and HIF activator 0.3.
For Cc1ccc(Cn2cc(COC(=O)Nc3ccc(F)cc3)nn2)cc1 the results were HGIII-sPLA2 inh -16.4, PLC-beta3 inh 0.1 and PLCg1 inh 0.9.
For COc1ccc2nc(-c3ccccc3)cc(OC)c2c1 the results were AHR activator 64.4*, HGIII-sPLA2 inh -4.4, PLC-beta3 inh -22.7, PLCg1 inh -21.7, CR mimetic SO 96.5 and HIF activator 2.4.
Screening Cc1ccccc1-c1nsc(SCC(=O)Nc2ccc3c(c2)OCO3)n1 returned AHR activator 13.8, HGIII-sPLA2 inh -1.3, PLC-beta3 inh 0.7, PLCg1 inh -2.6, CR mimetic SO 94.4 and HIF activator 2.1.
